Source: PubChem BioAssay AID1259343 (VanderVen Lab, College of Veterinary Medicine, Cornell …, 2017)
In all, about 6,200 compounds went through this assay and about 2,900 (47%) were called active. So high a share suggests a set chosen from earlier hits. This is one part of the list. Unmarked numbers belong to inactive results. Rule as the data show it: active = inhibition above about 50%; inactive = the rest.

Assay: Mycobacterium tuberculosis growth inhibition, primary screen (AID 1259343)
Details: inhibition: at 10 µM, stronger effect = higher value; outcome: 10 uM

Structure (SMILES) | inhibition
CCc1cc(=O)[nH]c(-n2nc(C)cc2NC(=O)c2ccc(Br)o2)n1 | 101% (active)
CC(C)(C)c1ccc(CC2CCN(C(=O)CCCl)CC2)cc1 | 82% (active)
O=C(c1ccc2nonc2c1)N1CCCC2(CCCc3ccccc32)C1 (centres undefined) | 23.2%
CCCCSc1nnc2c(n1)OC=Nc1ccc(Br)cc1-2 | 82.3% (active)
O=C(COCC(F)(F)F)Nc1ccc2c(c1)C(=O)CCC2 | 81.5% (active)
COc1ccccc1OCCCOc1ccc(C)cc1Br | 34.8%
N#CC1=C2Sc3ccccc3N2C(O)(C(F)(F)F)C(C(=O)C(F)(F)F)=C1 (centres undefined) | 71.5% (active)
COC(=O)c1c(NC(=O)c2ccccc2Br)sc(C)c1C | 88.2% (active)
COC(=O)Cc1ccc(OCC(=O)NC(C)c2ccc(Cl)cc2)cc1 (centres undefined) | 20.1%
CCOc1ccc(OCCCCOc2ccc(F)cc2)cc1 | 8.32%
CN(c1ccccc1)c1nc2ccsc2c(=O)s1 | 58.2% (active)
Cc1ccc(Cl)c2sc(N3CCNCC3)nc12 | 100% (active)
CC(NC(=O)CC1C=CCC1)c1ccc(C(F)(F)F)cc1 (centres undefined) | 12.8%
O=C1NC(=S)SC1=Cc1c(F)cccc1Cl | 83.6% (active)
C=CCSc1nnc2c3ccccc3n(CC=C)c2n1 | 28.1%
Cc1ccc(NC(=O)N2CCN(CCCOC(c3ccc(Cl)cc3)c3ccc(Cl)cc3)CC2)cc1 | -2.85%
CC(=O)c1cc(CN2CCOC(CCCc3ccccc3)C2)cs1 (centres undefined) | 28.9%
CCC(C)(C)C1CCC(=NNc2ccc([N+](=O)[O-])cc2)CC1 (centres undefined) | 74.3% (active)
CCc1c(C)nc(-n2nc(C)cc2NC(=O)c2cccc([N+](=O)[O-])c2C)[nH]c1=O | 102% (active)
OCC#CCSc1ncnn1-c1ccccc1 | -60.2%
Cc1ncsc1C(=O)Nc1scc(C2CCCCC2)c1C(N)=O | 24.3%
Cc1ccccc1C(C)NS(=O)(=O)c1ccc(Cl)cc1 (centres undefined) | 17.3%
O=C(Nc1ccc(OCC(F)(F)F)cc1)c1cnccn1 | 25.9%
Cc1cc2c(F)ccc(C)c2nc1N1CCC(O)(C(=O)O)CC1 | 86% (active)
CC(C)(C)c1ccc(-c2nnc(SCC(N)=O)o2)cc1 | 98.8% (active)
COc1cccc(OCCN2CCN(c3ncnc4c3cnn4-c3ccccc3)CC2)c1 | 64% (active)

Structure (SMILES) | inhibition
COC(=O)C1=C(OC)C(=O)OC12C=CC(=O)C=C2 | -11.4%
O=S(=O)(Nc1cc(Cl)ccc1O)c1cc(Br)ccc1Br | 105% (active)
Cc1nc(Cl)cc(NC(C)c2ccc(Cl)c(Cl)c2)n1 (centres undefined) | 6.72%
Cc1c(Cl)ccc2sc(N3CCNCC3)nc12 | 90.2% (active)
N#CC(=Cc1ccc(Cl)cc1)c1nc(C2CC2)cs1 | 20.5%
Cc1ccc2nc(/C(Cl)=C/c3cccc(OCc4cccc(C#N)c4)c3)cc(=O)n2c1 | 32.1%
FC(F)(F)c1cccc(N2CCC(N=Cc3ccccn3)=N2)c1 | 93.2% (active)
CNC(=O)COc1ccc(-c2ccccc2Cl)cc1 | 72.2% (active)
CC(C)c1noc(C(C)Nc2ccc3c(c2)CCO3)n1 (centres undefined) | 1.87%
Cc1ccc(C)n1-n1c(C)nc2scc(-c3cccs3)c2c1=O | 27.9%
CCn1ncc(CN2CCCC(C(=O)Nc3cccc(-c4cc5ccccc5[nH]4)c3)C2)c1C (centres undefined) | 24.9%
CC1(C)C(C(Cl)Cl)C2(Cl)C(Cl)C(Cl)C1(Cl)C2(Cl)Cl (centres undefined) | 76.2% (active)
Cc1sc(NC2CCCC2)nc1-c1ccc(F)c(F)c1 | 34.8%
Brc1ccc(NN=C(N=Nc2nn[nH]n2)c2ccccc2)cc1 | 29.1%
CCCS(=O)(=O)Oc1ccc([N+](=O)[O-])cc1-c1nc2ccccc2o1 | 99.4% (active)
O=C1C(=C2SCCS2)CCCC12CC2c1ccccc1 (centres undefined) | 50.8% (active)
Clc1ccc(Cc2noc(-c3cccs3)n2)c(Cl)c1 | 84.3% (active)
CC(NCc1nnc(-c2cccc(Br)c2)o1)c1cccc(F)c1 (centres undefined) | -7.48%
Cc1nc(N)sc1N=Nc1cccc2ccccc12 | 4.08%
Brc1cccc(OCCN2CCc3ccccc3C2)c1 | 38.6%
Brc1cnn(Cc2nnc(-c3ccco3)o2)c1 | -27.3%
CN1CCCc2cc(NC(=O)NCCC(=O)NC3CCCC3)ccc21 | 0.23%
Cc1cc(C(=O)N2CCC(N3CCCC(C(=O)N4CCOCC4)C3)CC2)no1 (centres undefined) | -0.96%
CC(C)(C)OC(=O)NCC1CCCCN1C(=O)c1cc(-c2ccccc2F)on1 (centres undefined) | 14%
Cc1csc(SCc2cc(=O)c(OC(=O)c3ccc(C)c(C)c3)co2)n1 | -15%
FC(F)(F)c1cc(NCC2CC2)c2ccccc2n1 | 8.13%

Structure (SMILES) | inhibition
CCCSc1nnc(SCC(=O)Nc2nc(C)cs2)s1 | 90.9% (active)
CC(Oc1ccc(Cl)cc1)C(=O)NC(C)c1cccs1 (centres undefined) | 94.5% (active)
CCOC(=O)C1=C(O)CSC1=Nc1ccc(Cl)cc1 | 16.2%
COc1ccc(Oc2ccc3c(C4CC4)noc3n2)c(F)c1 | 61.2% (active)
O=C(Cn1ncc(Cl)c(Cl)c1=O)c1cc(F)ccc1F | -50.8%
O=C(COn1nnc2ccc(C(F)(F)F)cc21)NC12CC3CC(CC(C3)C1)C2 | 21.7%
COc1ccc(-c2nc(-c3ccccc3F)cs2)cc1OC | 12.5%
O=c1cc(CSc2nc3ncc(Cl)cc3[nH]2)nc2ccc(Br)cn12 | 101% (active)
COC(=O)CC1CC(=O)C2C(=O)c3c(OC)ccc(Br)c3C2C1 (centres undefined) | 28.1%
O=C(Nc1ccc(Oc2ccccc2Cl)cc1)N1CCOC2CCCCC21 (centres undefined) | 26.2%
O=c1[nH]cnc2c1nnn2-c1ccc(OC(F)(F)F)cc1 | 49.2%
Cc1ccc(-c2nc(CN3CCN(c4ccc(Cl)cn4)CC3)c(C)o2)o1 | 47.3%
Cc1ccc(S(=O)(=O)Nc2ccc(Cl)c(C#N)c2)cc1 | -29.9%
O=C(Nc1ncnc2c1CCC2)c1nc2ccccc2s1 | 93.3% (active)
c1ccc(OCc2noc(COc3ccc4ncccc4c3)n2)cc1 | 64.9% (active)
O=P1(Nc2ccc(-c3ccccc3)cc2)C=C(c2ccccc2)OC(c2ccccc2)=C1 | 98.4% (active)
Cc1cc(=O)[nH]c(-n2nc(C)cc2NC(=O)c2ccccc2)n1 | 101% (active)
COc1ccc(-c2nn3c(nc2=O)-c2ccccc2NC3C(C)C)cc1 (centres undefined) | inactive
OCC1(Cc2ccccc2F)CCCN(Cc2nc(-c3ccccc3)cs2)C1 (centres undefined) | 13.4%
N#CC(=Cc1cccc2ccccc12)c1nc(C2CC2)cs1 | 96.1% (active)
Cc1ccc(NC(=O)c2ccc(S(N)(=O)=O)c(C)c2)cc1C | 31.7%
CC(NC(=O)CCl)c1cccc2ccccc12 (centres undefined) | 86.2% (active)
COc1cccc(CC(=O)N2CCOC(COc3ccc(Cl)c(C)c3)C2)c1 (centres undefined) | 4.53%
CCCCCOc1ncnc2c1sc1nc3c(cc12)COC(C)(C)C3 | 51% (active)
Cc1ccc(SCCC(=O)Nc2nnc(-c3cc(C)ccc3C)o2)cc1 | 74.8% (active)
CC(C)(O)C#Cc1ccc(C(=O)NCc2cnn(-c3ccc(F)cc3)c2)o1 | 36.3%

Structure (SMILES) | inhibition
COc1ccc(-n2cc(CNCc3ccc4c(c3)OCO4)c(-c3ccccc3Cl)n2)cc1 | 61.7% (active)
CSc1nnc(SCc2nc3sc(C(=O)O)c(C)c3c(=O)[nH]2)s1 | 80.8% (active)
Cc1cc(=O)[nH]c(-n2nc(C)cc2NC(=O)Cc2cccc3ccccc23)n1 | 102% (active)
COc1cccc(Oc2ncc(C(N)=O)cc2Cl)c1 | 68.9% (active)
CC(C)Oc1ccc(NC(=O)Cc2cccs2)cc1Cl | 38%
CNC(=O)NC(=O)C(C)Sc1nnc(Nc2ccc(C)cc2)s1 (centres undefined) | 54.2% (active)
COC(=O)c1ccc(NC(=O)Cc2cc(-c3cc4ccccc4o3)on2)cc1 | 84% (active)
CC(c1ccccc1)N1CCN(c2ccc([N+](=O)[O-])cc2)CC1 (centres undefined) | 56.5% (active)
C=CCSc1nnc(-c2sc3ccccc3c2Cl)o1 | 66.8% (active)
O=C(CC1CCCC1)Nc1ccc(S(=O)(=O)C(F)F)cc1 | 11.8%
Cc1ccc(OCC2CN(C(=O)COc3ccccc3C)CCO2)cc1 (centres undefined) | 75.9% (active)
COc1cccc(-c2cc(C(=O)O)nc3cc(C(C)(C)C)nn23)c1 | 100% (active)
COc1cccc(OC)c1OCCOc1ccc(C)cc1Br | 76.4% (active)
Cc1cccc(N/C=c2\c(C)c(C#N)c3nc4ccccc4n3c2=O)c1 | -34.9%
CN(C)c1ccc(Nc2nc(-c3cccs3)cs2)cc1 | 18.8%
C=CCNC(=S)Nc1ccc(Cl)cc1Cl | 4.42%
O=C(Nc1ccc(-c2nc3ccccc3o2)cc1)C1CCN(C(=O)C2CCCCO2)CC1 (centres undefined) | 34.5%
N#Cc1ccc(Nc2ccc(Cl)cc2)cc1 | 3.65%
C=Cc1ccc(CSc2nncn3c2cc2occc23)cc1 | 31.6%
COc1ccc(NC(=O)C(C)n2cccn2)cc1Cl (centres undefined) | 8.88%
CN(CCNC(=O)C1(C)CC1(Cl)Cl)C1CC1 (centres undefined) | -9.78%
Nc1ccn(-c2ccc(Cl)c(Cl)c2)n1 | 96.1% (active)
CCc1c(C)nc(-n2nc(C)cc2NC(=O)/C=C/c2ccc(OC)c(OC)c2)[nH]c1=O | 99.3% (active)
COc1ccccc1/C=C/CN1CCCC(CCC(=O)Nc2cc(Cl)ccc2OC)C1 (centres undefined) | 14.3%
COc1ccc(NC(=O)c2sc(=O)n(Cc3ccc(C)cc3)c2C)cc1OC | 41.4%
CN(Cc1ccc(-c2ccc(Cl)cc2)o1)C(=O)CCl | 90.9% (active)
